# In the library only some 2.2% were active in any assay of this set; here they are far more common.
# HSP90 refold inh = HSP90 inhibitors, primary screen, cell lysate, luminescence; Rabbit reticulocyte lysate, luciferase refolding luminescence, 3 h; AID 1789, 2009; Heat shock protein HSP 90 (rabbit reticulocyte lysate; luciferase refolding); inhibition, % at 5.6 µM; 290,000 compounds, 0.91% hits;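 active means inhibition above the screen-wide mean plus 3 SD, computed separately per campaign, cut at about 16% in these data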;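 further: 0% = DMSO wells and 100% = 60 µM geldanamycin wells; inhibitors lower the luminescence because luciferase stays unfolded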
# TWEAK Fn14 block = inhibitors of TWEAK-Fn14 signaling, primary screen, luciferase reporter cells, uHTS | 360,000 compounds, 2% hits | inhibition, % at 10 µM | TWEAK-stimulated Fn14 reporter cells, luciferase luminescence, 8 h; in the data active means inhibition above about 50%
# TROY signal inh = inhibitors of TROY-driven NF-kB signaling, primary screen, Q293 LMP1-TROYcd cells, NF-kB luciferase, uHTS | Q293 LMP1-TROYcd NF-kB luciferase reporter, 4 h | inhibition, % at 10 µM | 360,000 compounds, 0.98% hits | AID 1347056, 2019;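 active means compounds whose plate-normalised and pattern-corrected inhibition of the luciferase reporter signal at the single screening dose is 50% or more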
# LGR2 antag = inhibitors of bursicon-induced LGR2 CRE-luciferase signal, primary screen, cell-based, HEK293, CRE-luciferase reporter, bursicon stimulation | 380,000 compounds, 0.35% hits | inhibition, % at 9.99 µM | Drosophila bursicon receptor LGR2 (rickets) | bursicon-stimulated, 4 h | AID 720647, 2013;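 active means drop in luminescence signal, shown as inhibition above about 50% in the replicate tests, limit read from the data, passing the limit was not always enough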;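 further: agonist challenge used bursicon conditioned medium at about half maximal strength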
# HSP90 inh confirm = HSP90 inhibitors, confirmation, cell lysate, luminescence; 2,300 compounds, 64% hits; rabbit reticulocyte lysate, luciferase refolding luminescence, 3 h; shares compounds with HSP90 refold inh; inhibition, % at 5.9 µM; AID 1846, 2009; in the data active means inhibition above about 18%;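 further: 0% = vehicle wells and 100% = reference inhibitor wells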
# luciferase ctr = firefly luciferase inhibitors, HSP90 counter-screen, confirmation, artefact control for HSP90 inhibitor project, biochemical, luminescence, triplicate; shares compounds with HSP90 refold inh; 2,300 compounds, 48% hits; purified native firefly luciferase; inhibition, % at 5.9 µM; AID 1847, 2009;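 active means inhibition above the mean inhibition of all tested sample wells plus 3 SD, cut at about 10% in these data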;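 further: 0% = DMSO with luciferase and 100% = wells lacking luciferase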
# Target sequence (P08659 whole entry, looked up): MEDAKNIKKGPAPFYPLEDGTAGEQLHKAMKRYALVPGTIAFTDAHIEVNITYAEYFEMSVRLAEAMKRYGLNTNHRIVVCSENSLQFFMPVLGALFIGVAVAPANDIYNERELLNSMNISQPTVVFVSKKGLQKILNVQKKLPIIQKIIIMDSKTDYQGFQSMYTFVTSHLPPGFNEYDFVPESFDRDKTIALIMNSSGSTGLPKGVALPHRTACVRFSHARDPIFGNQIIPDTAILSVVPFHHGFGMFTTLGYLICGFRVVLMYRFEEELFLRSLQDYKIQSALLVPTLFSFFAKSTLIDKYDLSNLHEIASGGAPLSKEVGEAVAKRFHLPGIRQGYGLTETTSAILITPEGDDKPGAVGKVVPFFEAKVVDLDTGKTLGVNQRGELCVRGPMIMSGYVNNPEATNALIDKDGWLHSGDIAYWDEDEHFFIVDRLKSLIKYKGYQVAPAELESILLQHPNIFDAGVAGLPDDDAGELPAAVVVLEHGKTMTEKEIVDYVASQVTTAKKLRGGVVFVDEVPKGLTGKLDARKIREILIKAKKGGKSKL
# The depositor's hits bear a star; / = no result given.
SMILES,HSP90 refold inh,TWEAK Fn14 block,TROY signal inh,LGR2 antag,HSP90 inh confirm,luciferase ctr
COc1ccc(N2CCN(/C(=N\S(=O)(=O)c3ccccc3)Nc3nc(C)cc(C)n3)CC2)cc1,39*,3,-22,/,-4,-6
OC1CCC(Nc2ccn3nc(-c4cccc(Cl)c4)cc3n2)CC1 (stereo unspecified),/,7,-7,-87,/,/
O=C(O)C[C@H]1C[C@@H]2c3cc(NC(=O)C4CCC4)ccc3O[C@@H]2[C@H](CO)O1,/,/,/,25,/,/
Cc1noc(C)c1C(=O)OCC(=O)c1c[nH]c2ccccc12,-1,6,-27,/,/,/
CC1CCN(c2nc3ccc(C(=O)O)cc3s2)CC1,97*,96*,34,/,100*,92*
O=[N+]([O-])c1ccc(S(=O)(=O)N2CCN=C2SCc2ccc(F)cc2)cc1,35*,0,-10,7,70*,-4
CC(C)c1ccc(COc2ccc(C(=O)N3CCOCC3)cc2)cc1,1,-12,-22,12,/,/
COc1cccc(C(=O)Nc2nc3ccccc3[nH]2)c1,27*,87*,33,/,67*,56*
Cc1ccc(C(C)NC(=O)Cc2cccs2)c(C)c1 (stereo unspecified),30*,-1,-13,9,-10,-11
C[C@H]1CN([C@@H](C)CO)C(=O)c2cc(NS(=O)(=O)c3ccc(Cl)cc3)ccc2O[C@@H]1CN(C)S(=O)(=O)c1ccc(Cl)cc1,/,/,/,2,/,/
COc1ccc(C2NC(=O)NC(C)=C2C(=O)OC2CCCCC2)cc1 (stereo unspecified),/,-5,6,7,/,/
CCN(CC)CCn1c(=S)[nH]c2ccc(Cl)cc2c1=O,45*,-2,3,/,-6,-13
CCCC(C(=O)NCCC(C)C)N(Cc1ccccc1Cl)C(=O)c1snc(C(N)=O)c1N (stereo unspecified),17*,4,-5,24,2,-5
Nc1nnnn1/N=C/c1ccccc1O,/,0,-8,1,/,/
NS(=O)(=O)c1ccc(-c2ccc(/C=N/NC(=O)c3ccccc3O)o2)cc1,1,0,-11,-11,/,/
CCC(=O)N(C)C[C@@H]1Oc2cc(-c3cccc(OC)c3)ccc2S(=O)(=O)N([C@H](C)CO)C[C@H]1C,/,/,/,13,/,/
CC(C)C#Cc1cnc2c(c1)C(=O)N([C@@H](C)CO)C[C@H](C)[C@H](CN(C)Cc1cncnc1)O2,/,/,/,-12,/,/
COc1ccc(C2CC(c3ccc(Cl)cc3)=NN2C(C)=O)cc1 (stereo unspecified),-4,-29,-54,-73,/,/
Oc1ccccc1-c1cc(-c2ccc3c(c2)OCCO3)n[nH]1,21*,71*,58*,/,38*,35*
CCCCCn1c(N)c(C#N)c2nc3ccccc3nc21,1,26,26,1,/,/
Cc1ccc(NC2=CC(=O)C(=O)c3ccccc32)cc1,14,16,-18,/,/,/
Cc1cc2cc(CNC(=S)NC3CCCCC3)ccc2n1C,20*,13,7,5,4,-2
COc1ccc(NC(=O)N(C)C[C@H]2OCCCC[C@@H](C)Oc3ccc(NC(=O)C4CCCCC4)cc3C(=O)N([C@@H](C)CO)C[C@H]2C)cc1,/,/,/,-5,/,/
CCOc1ccc(OCc2ccc(C(=O)N3N=C(C(F)F)CC3(O)C(F)F)o2)cc1 (stereo unspecified),28*,-5,-8,-8,13,-6
CC(=O)N(C1=C(N2CCOCC2)C(=O)c2ccccc2C1=O)c1ccc(C(=O)O)cc1,24*,18,14,3,6,1
O=C(COC(=O)c1ccc(N2CCCC2=O)cc1)c1ccccc1,18*,24,-22,-41,27*,-23
CCCC#Cc1ccc2c(c1)O[C@@H](CN(C)Cc1ccncc1)[C@@H](C)CN([C@H](C)CO)S2(=O)=O,/,/,/,-2,/,/
Oc1c(/C=N/c2ccccn2)sc2ccccc12,3,37,-4,-82,/,/
CCCC(C(=O)NCCC(C)C)N(Cc1ccc(F)cc1)C(=O)c1snc(C(N)=O)c1N (stereo unspecified),0,14,21,-8,/,/

# Screening data: PubChem, several laboratories
